High-throughput results as filed in PubChem.
Shown are actives, neighbours in structure and some others; about 5.5% of the full set was active somewhere.
Mito fusion yeast – mitochondrial division inhibition or fusion activation; AID 485298; Potency, µM (highest dose often 46.1 µM), actives largely listed as activators; actives 0.23% (n = 320,000); S. cerevisiae fusion-defective mutant growth rescue, CellTiterGlo 48 h; further: nearly all actives have a fitted effect of over 45% in size
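Temperature-sensitive fusion-defective S. cerevisiae (e.g. fzo1-1, mgm1-5) were grown with compound in YPEG medium (3% ethanol, 3% glycerol) for 48 hours at 37C. Growth rescue was measured as viability by CellTiterGlo luminescence after 10 minutes at ambient.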
VP16 counter – Gal4-VP16 reporter inhibition counter-screen; Drosophila S2 Gal4-VP16 UAS-luciferase, luminescence, 20 h; Potency, µM (doses to about 53.6 µM), actives largely listed as inhibitors; actives 3.5% (n = 310,000); AID 2546;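 further: Gal4-VP16 expression switched on by copper sulfate through the metallothionein promoter; nearly all actives have a fitted effect of over 50% in size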
Integrin act MD – activates integrin-mediated alleviation for muscular dystrophy | alpha7betagal myoblasts, beta-gal FDG fluorescence, 48 h | Potency, µM (titrated, usually from 38.3 µM), actives largely listed as activators | actives 0.064% (n = 350,000); further: nearly all actives have a fitted effect of over 60% in size
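alpha7betagal+/- myoblasts (passage 13, 250/well) treated 48 h at 37C with compounds at 1:260 dilution of DMSO stock. Lysed, then beta-galactosidase activity read as FDG fluorescence (ex 480/em 540) after 30 min, with pre-read for autofluorescence.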
uPA surface inh – inhibitors of cell surface uPA generation | cell surface uPA generation assay, qHTS | Potency, µM (top dose mostly 38.3 µM), most hits filed as inhibitors | actives 0.31% (n = 330,000) | AID 540303; active means well fitted inhibition curve with a large enough effect; inconclusive means small, poorly fitted or top-dose-only effect; inactive means no such curve, though single readings can be large or run the other way; tested in mouse RAW 264.7 cells; further: nearly all actives have a fitted effect of over 55% in size
Chronic BCR inh – blocks chronic active B-cell receptor signaling. Potency, µM (doses to about 46.1 µM), actives largely listed as inhibitors. actives 0.05% (n = 340,000). ABC-DLBCL IkBa-CBG/CBR reporter, luminescence ratio, 4 h; active means well fitted inhibition curve with a large enough effect in the signal ratio, with a control signal flat, not every such curve was filed as active; inconclusive means small, poorly fitted or top-dose-only effect, or effect the other way, or a change in a side signal; the % refers to the signal ratio
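TMD8 ABC-DLBCL cells carrying doxycycline-inducible green luciferase fused to IkappaBalpha plus unfused red luciferase were exposed to compounds (up to 46 uM) for 4 hrs at 37C. Activity came from the overlap-corrected green/red luminescence ratio.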
RORg inh – inhibitors of mouse ROR gamma transcriptional activity. P51450. Drosophila S2 Gal4-RORgamma UAS-luciferase reporter, 20 h. Potency, µM (series often up to 53.6 µM), actives largely listed as inhibitors. actives 5.4% (n = 310,000); further: nearly all actives have a fitted effect of over 60% in size
Target sequence (P51450 whole entry, looked up, the tested form may be a part): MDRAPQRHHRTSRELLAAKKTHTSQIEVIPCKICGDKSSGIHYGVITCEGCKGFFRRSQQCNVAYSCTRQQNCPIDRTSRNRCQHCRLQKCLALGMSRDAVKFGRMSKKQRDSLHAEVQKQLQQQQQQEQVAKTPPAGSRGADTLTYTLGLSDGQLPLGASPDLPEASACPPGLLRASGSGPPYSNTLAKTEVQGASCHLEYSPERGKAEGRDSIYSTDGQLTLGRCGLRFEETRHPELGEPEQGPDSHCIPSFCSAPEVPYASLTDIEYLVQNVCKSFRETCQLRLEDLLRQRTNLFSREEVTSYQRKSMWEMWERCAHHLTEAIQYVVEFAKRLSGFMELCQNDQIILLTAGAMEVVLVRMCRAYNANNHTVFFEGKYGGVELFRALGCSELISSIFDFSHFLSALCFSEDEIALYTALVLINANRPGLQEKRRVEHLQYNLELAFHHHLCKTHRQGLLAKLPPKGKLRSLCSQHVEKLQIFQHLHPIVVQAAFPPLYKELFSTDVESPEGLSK
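A Gal4/UAS one-hybrid system in insect cells: metallothionein-promoter Gal4–ROR gamma fusion plus Photinus luciferase reporter. Copper sulfate 700 uM final, 20 hr ambient incubation, luminescent detection after 10 min with reagent.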
Large screens that a line does not name were inactive. Unless noted, the call rests on the fitted dose curve; in most records, active means well fitted curve in the direction sought with a large enough effect; inconclusive means small, poorly fitted or top-dose-only effect, or another doubt; inactive means no such curve, though single readings can be large; an effect the other way counts as inactive or inconclusive.

O=C(C#Cc1cccc([N+](=O)[O-])c1)c1ccccc1	VP16 counter 3.16µM, Chronic BCR inh inconclusive, RORg inh 2.82µM (no result: Integrin act MD, uPA surface inh)
CCCOc1ccccc1NC(=O)/C=C/c1ccc(OC)c(S(=O)(=O)N2CCOCC2)c1	none (no result: Mito fusion yeast, VP16 counter, uPA surface inh, Chronic BCR inh, RORg inh)
CN(c1ccccc1)S(=O)(=O)c1ccc(C(=O)Nc2nnc(C3=COCCO3)o2)cc1	VP16 counter 4.5µM, Chronic BCR inh inconclusive, RORg inh 1.1µM
O=C1CC(C(=O)N2CCN(c3ccccc3)CC2)CN1Cc1ccccc1 (stereo not given)	none (no result: Mito fusion yeast, VP16 counter, RORg inh)
Cc1ccc(S/C=C\C(=O)c2ccccc2)cc1	VP16 counter 14.1µM, Chronic BCR inh inconclusive
COc1ccc(Cl)cc1C(=O)NNC(=S)NC1CCCCC1	VP16 counter inconclusive, RORg inh 0.25µM
S=C1NC2(CCCC2)N=C1c1ccccc1	RORg inh 5.01µM
O=C(N/N=C/c1cccs1)c1cc(-c2ccncc2)nc2ccccc12	VP16 counter 7.1µM, Chronic BCR inh inconclusive, RORg inh 5µM
COc1ccc(/C=C/C(=O)NCC2COc3ccccc3O2)c(OC)c1 (stereo not given)	VP16 counter inconclusive
CCCn1c(C)nc2c(NCCN(C(C)C)C(C)C)nc(C)nc21	none (no result: Mito fusion yeast, Integrin act MD, uPA surface inh, Chronic BCR inh)
O=C(CSc1nnc(C2COc3ccccc3O2)o1)NC1CCCCC1 (stereo not given)	none
N#Cc1ccc(CN2CCCC3(CCN(C(=O)c4csnn4)CC3)C2)cc1	none (no result: Mito fusion yeast, Integrin act MD, uPA surface inh, Chronic BCR inh)
C/C(=N\NC(=S)NCCc1ccccc1)c1cccs1	Mito fusion yeast inconclusive, VP16 counter 1.4µM, Chronic BCR inh inconclusive, RORg inh 4.5µM
Cc1cccc(NS(=O)(=O)c2ccc(Br)s2)n1	none (no result: uPA surface inh)
CCn1c(-c2ccccc2O)n[nH]c1=S	RORg inh 12.6µM
O=C(Cc1ccccc1)NC(=S)Nc1ccc(OC(F)F)cc1	VP16 counter 11µM, RORg inh 20µM
COc1ccc(-n2c(NNC(C)=O)nc3sc4c(c3c2=O)CCCC4)cc1	uPA surface inh 7.9µM
COC(=O)c1ccc(/C=C2/SC(=S)N(CCCC(=O)Nc3ccc(O)cc3)C2=O)cc1	Chronic BCR inh inconclusive
Cc1noc(C)c1-c1ccc2ncnc(NCc3ccccc3)c2c1	RORg inh 2.8µM (no result: Mito fusion yeast, Integrin act MD, uPA surface inh, Chronic BCR inh)
Nc1nc(-c2ccc(-c3ccccc3)cc2)cs1	VP16 counter 22µM, Chronic BCR inh inconclusive, RORg inh inconclusive
S=C(NCCc1ccccc1)Nc1ccc(Br)cn1	VP16 counter 5µM, Chronic BCR inh inconclusive, RORg inh 0.28µM (no result: uPA surface inh)
Cc1c(C(=O)Nc2ccccc2Cl)oc2ccc(S(=O)(=O)N3CCCCC3)cc12	none (no result: VP16 counter, Integrin act MD, uPA surface inh, RORg inh)
Fc1cccc(/C=N/Nc2nccnc2Cl)c1	uPA surface inh inconclusive
CN(CC(=O)Nc1ccccc1Br)Cc1nc2ccccc2c(=O)[nH]1	Chronic BCR inh inconclusive, RORg inh 28µM
S=C(NCCc1ccccc1)Nc1nccs1	none (no result: VP16 counter, RORg inh)
Cc1ccc(NC(=O)CSc2nnc(-c3cccnc3)n2-c2ccc(C)cc2)cc1	VP16 counter inconclusive, RORg inh inconclusive
COc1ccc2nc(-c3cccc(N)c3)[nH]c2c1	VP16 counter 12.6µM, Chronic BCR inh inconclusive, RORg inh inconclusive
CC1=NN(C(=O)c2c(Br)cnn2C)C(O)(C(F)(F)F)C1 (stereo not given)	VP16 counter 7.94µM, Chronic BCR inh inconclusive, RORg inh 5.62µM
Fc1cccc(NC(=S)NNc2ccccc2)c1	VP16 counter 2.24µM, Chronic BCR inh inconclusive, RORg inh 1.26µM
CCc1c(-c2ccccc2)nc2ccccc2c1C(=O)NCCc1ccccc1	none (no result: Mito fusion yeast, VP16 counter, Integrin act MD, uPA surface inh, RORg inh)
COc1ccccc1C(=O)Nc1ccc2c(c1)OCCO2	VP16 counter inconclusive, Chronic BCR inh inconclusive, RORg inh inconclusive
COc1ccc(-n2c(-c3ccc(Br)cc3)c[n+]3c2CCc2ccccc2-3)cc1	VP16 counter 6.31µM, uPA surface inh 5.01µM
COc1cc(SC)ccc1C(=O)Nc1ccc2c(c1)OCCO2	VP16 counter inconclusive, uPA surface inh inconclusive, Chronic BCR inh inconclusive, RORg inh 11µM
C[C@H](NC(=O)c1[nH]cnc1C(=O)Nc1ccccc1)C(=O)OC(C)(C)C	VP16 counter 11.2µM, Chronic BCR inh inconclusive, RORg inh 2.82µM
CC(C)CCC[C@@H](C)[C@H]1CC[C@H]2[C@@H]3CC[C@@H]4C[C@H](O)CC[C@]4(C)[C@H]3CC[C@]12C	none (no result: Mito fusion yeast, Integrin act MD, uPA surface inh, Chronic BCR inh)
COc1ccc(S(=O)(=O)N2CCCCC2)cc1NC(=O)CNc1ccccc1C(C)=O	Chronic BCR inh inconclusive (no result: VP16 counter, RORg inh)
Cc1ccc(S(=O)(=O)Nc2cccc3ccc(C)nc23)cc1	VP16 counter inconclusive, RORg inh 3.2µM (no result: Mito fusion yeast, Integrin act MD, uPA surface inh, Chronic BCR inh)
O=C(NC(=S)Nc1ccc(S(=O)(=O)N2CCCCCC2)cc1)c1cccs1	VP16 counter 6.3µM, RORg inh 2.8µM
Cc1ccc2nc(-c3ccc(O)cc3)oc2c1	VP16 counter 7.1µM, Integrin act MD inconclusive, RORg inh 2.5µM
CCCCN(CC)S(=O)(=O)c1ccc(C(=O)N(CCCN(C)C)c2nc3cc(C)cc(C)c3s2)cc1	VP16 counter inconclusive, RORg inh 11µM
Cc1ccc(S(=O)(=O)NC(C)C(=O)OCC(=O)Nc2sccc2C(N)=O)cc1 (stereo not given)	none (no result: Mito fusion yeast, VP16 counter, uPA surface inh, Chronic BCR inh, RORg inh)
O=C(CCCn1c(=S)[nH]c2ccsc2c1=O)NC1CCCCC1	VP16 counter inconclusive, RORg inh 20µM
COc1ccc(/C=C/C(=O)NC(=S)NNC(=O)Cc2cccs2)cc1OC	RORg inh inconclusive
Cc1ccc(C(=O)Nc2ccc3c(c2)OCCO3)cc1	VP16 counter 10µM, Chronic BCR inh inconclusive, RORg inh 10µM
COc1ccc([C@H]2N[C@]3(CCCN(Cc4cccn4C)C3=O)[C@H]3C(=O)N(Cc4ccccc4)C(=O)[C@@H]23)cc1	none (no result: Mito fusion yeast, VP16 counter, uPA surface inh, Chronic BCR inh, RORg inh)
CCCCOc1ccc(C(=O)NCCc2sc3nc(-c4ccc(OC)cc4)nn3c2C)cc1	none (no result: Mito fusion yeast, VP16 counter, Integrin act MD, uPA surface inh, RORg inh)
Cc1ccc(NC(=S)NC(=O)c2ccccc2)cc1NC(=S)NC(=O)c1ccccc1	VP16 counter 7.1µM, Chronic BCR inh inconclusive, RORg inh 1.4µM
Cc1ccc(SCc2c(C(=O)N/N=C/c3ccoc3)nnn2-c2nonc2N)cc1	VP16 counter 16µM, RORg inh 7.9µM
CC1CC(C)(C)NC(=S)N1CC(=O)N1CCN(Cc2ccccc2)CC1 (stereo not given)	none
Cc1c(Cl)cccc1NC(=S)NNS(=O)(=O)c1ccc([N+](=O)[O-])cc1	VP16 counter 7.1µM, Chronic BCR inh inconclusive, RORg inh 4.5µM
O=C(Nc1cccc(Cl)c1)Nc1ccccc1C(=O)O	VP16 counter inconclusive, uPA surface inh 8.91µM, Chronic BCR inh inconclusive
COc1cccc(CN=c2c([N+](=O)[O-])nn(-c3ccccc3C)n2O)c1	RORg inh inconclusive
COCC(=O)N1CCC2(CCCN(Cc3ccccc3)C2)CC1	none (no result: Mito fusion yeast, Integrin act MD, uPA surface inh, Chronic BCR inh)
